Assay outcomes: PubChem, National Center for Advancing Translational Sciences (NCATS)
HTT-AS promoter = activates huntingtin-antisense promoter activity; AID 1508624; Potency, µM (highest dose often 57.5 µM), inactives show at the highest dose activity change, positive = activation, hits mostly activators; 48,000 tested, 0.24% active; HEK293 HTT-AS promoter firefly luciferase reporter, 24 h; response scale: percent change from vehicle, -100% = no light; further: potency means the concentration at half of the fitted maximal effect; nearly all actives have a fitted effect of over 55% in size
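Firefly luciferase readout (Dual-Glo, 10 min RT) after 24 h, 37 °C compound exposure (final up to 57.5 uM) of HEK293 reporter cells cultured 24 h beforehand; PTC124 at 50 uM final as control inhibitor; activity scaled vehicle 0%, zero RLU -100%.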
HTT promoter inh = inhibits huntingtin promoter activity. Potency, µM (top dose mostly 57.5 µM), inactives show at the highest dose activity change, negative = inhibition, actives largely listed as inhibitors. 48,000 tested, 0.93% active. HEK293 HTT promoter firefly luciferase reporter, 24 h; further: potency means the concentration at half of the fitted maximal effect; nearly all actives have a fitted effect of over 50% in size
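Quantitative HTS used concentration series of up to 57.5 uM final on HEK293 luciferase reporter cells, 24 h at 37 degrees C. Readout was Dual-Glo firefly luminescence.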
NTMT1 inhibitor = inhibitors of human N-terminal methyltransferase NTMT1; 59,000 tested, 2.5% active; Potency, µM (top dose mostly 114 µM), for the others: top-dose activity change, negative = inhibition, most hits filed as inhibitors; AID 1645870; Q9BV86; NTMT1 MTase-Glo SAH luminescence, purified enzyme;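 further: potency means the concentration at half of the fitted maximal effect; plate controls were DMSO vehicle for no effect and no enzyme for full effect; nearly all actives have a fitted effect of over 65% in size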
DYRK1A inh = human DYRK1A kinase inhibition by ATP depletion readout. shares compounds with NTMT1 inhibitor. Potency, µM (highest dose often 76.9 µM), inactives show top-dose activity change, negative = inhibition, most hits filed as inhibitors. AID 2705. 100 tested, 80% active. recombinant DYRK1A, Kinase-Glo ATP depletion luminescence
Sfp PPTase inh = Sfp PPTase inhibition, chemistry optimization; AID 540350; purified Sfp PPTase enzyme activity, qHTS; 230 tested, 78% active; shares compounds with NTMT1 inhibitor; Potency, µM (series often up to 114 µM), for the others: at the highest dose activity change, negative = inhibition, actives largely listed as inhibitors
Bsub HM489 growth = Sfp PPTase inhibitors: growth inhibition of B. subtilis HM489 | shares compounds with NTMT1 inhibitor | B. subtilis HM489 (acpS-) growth, BacTiter-Glo, 5 h | Potency, µM (series often up to 114 µM), inactives show at the top dose activity change, negative = inhibition, usual class: inhibitors | 220 tested, 50% active
Sfp PPTase gel = inhibits B. subtilis Sfp PPTase in gel assay | Potency, µM (series often up to 250 µM), inactives show at the top dose activity change, negative = inhibition, hits mostly inhibitors | purified Sfp PPTase, gel-based product detection | shares compounds with NTMT1 inhibitor | 220 tested, 54% active
Sfp inh gel = Sfp phosphopantetheinyl transferase inhibition, gel detection | Potency, µM (series often up to 250 µM), for inactives: at the highest dose activity change, negative = inhibition, actives largely listed as inhibitors | shares compounds with NTMT1 inhibitor | 45 tested, 90% active | purified Sfp PPTase, gel-based product detection | AID 602362
Sfp inh SAR2 = Sfp phosphopantetheinyl transferase inhibition, SAR round 2 | shares compounds with NTMT1 inhibitor | purified Sfp enzyme, PPTase activity, qHTS | Potency, µM (highest dose often 57.1 µM), for the others: at the highest dose activity change, negative = inhibition, usual class: inhibitors | 230 tested, 87% active | AID 602370
hGST ctr = inhibits hGST A1-1 in Sfp inhibitor counter-screen | Potency, µM (doses to about 114 µM), without a hit: top-dose activity change, negative = inhibition, most hits filed as inhibitors | shares compounds with NTMT1 inhibitor | 55 tested, under 10 active | hGST A1-1 enzyme activity counter-screen, qHTS
HSD17B4 inh = counter-screen for HPGD inhibitors: human HSD17B4 inhibition | Potency, µM (highest dose often 57.1 µM), without a hit: top-dose activity change, negative = inhibition, most hits filed as inhibitors | AID 743187 | shares compounds with NTMT1 inhibitor | purified HSD17B4, estradiol/NAD+, NADH fluorescence | 230 tested, 10% active
Target sequence (P51659 whole entry, looked up): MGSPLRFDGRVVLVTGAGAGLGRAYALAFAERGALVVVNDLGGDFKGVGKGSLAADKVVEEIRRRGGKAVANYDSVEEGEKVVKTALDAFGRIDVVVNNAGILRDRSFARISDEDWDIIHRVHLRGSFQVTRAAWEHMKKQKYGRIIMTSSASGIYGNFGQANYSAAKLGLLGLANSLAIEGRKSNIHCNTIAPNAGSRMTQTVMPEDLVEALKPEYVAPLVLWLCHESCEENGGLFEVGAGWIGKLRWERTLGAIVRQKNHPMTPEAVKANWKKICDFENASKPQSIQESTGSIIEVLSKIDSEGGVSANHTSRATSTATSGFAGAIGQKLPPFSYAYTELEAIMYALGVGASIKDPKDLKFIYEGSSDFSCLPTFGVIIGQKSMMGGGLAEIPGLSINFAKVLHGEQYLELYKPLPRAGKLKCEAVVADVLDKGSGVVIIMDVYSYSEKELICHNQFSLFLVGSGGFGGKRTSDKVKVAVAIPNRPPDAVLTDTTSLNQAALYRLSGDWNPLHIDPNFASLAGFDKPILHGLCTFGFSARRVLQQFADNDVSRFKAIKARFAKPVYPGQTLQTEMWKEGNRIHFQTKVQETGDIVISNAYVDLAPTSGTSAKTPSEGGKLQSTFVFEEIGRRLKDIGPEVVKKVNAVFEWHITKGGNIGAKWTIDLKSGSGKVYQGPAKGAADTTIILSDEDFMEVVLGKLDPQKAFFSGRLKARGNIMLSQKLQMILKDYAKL
ALDH1A1 inh = inhibits human ALDH1A1, off-target for HPGD inhibitors | shares compounds with NTMT1 inhibitor | recombinant ALDH1A1, NADH fluorescence, propionaldehyde/NAD+ | Potency, µM (top dose mostly 57.1 µM), inactives show at the highest dose activity change, negative = inhibition, usual class: inhibitors | 230 tested, 93% active
NNMT counter = blocks human NNMT methyltransferase. shares compounds with NTMT1 inhibitor. NNMT MTase-Glo luminescence, SAH detection. Potency, µM (top dose mostly 57.1 µM), without a hit: at the highest dose activity, negative = inhibition, hits mostly inhibitors. 120 tested, 10% active. AID 1645878
* = called active by the depositor; u = inconclusive; x = no result given; [ ] = another dose, or the depositor's remark. Rows were chosen to be rich in hits. Some 2.4% of all compounds tested hit in one or more screens of this group. The call rests on the fitted dose curve; in most records, active means well fitted curve in the direction sought with a large enough effect; inconclusive means small, poorly fitted or top-dose-only effect, or another doubt; inactive means no such curve, though single readings can be large; an effect the other way counts as inactive or inconclusive.

SMILES | HTT-AS promoter | HTT promoter inh | NTMT1 inhibitor | others
Cc1ccnc(NC(=S)N2CCN(c3cc(F)cc(Cl)c3)CC2)c1 | x | x | x | Sfp PPTase inh=1.2µM*;Bsub HM489 growth=15µM*;Sfp PPTase gel=10µM*;Sfp inh SAR2=1.6µM*;HSD17B4 inh=-21%;ALDH1A1 inh=7.6µM*
COc1cccc(CN2CCc3nc(N4CCN(C)CC4)ncc3C2)c1 | -14% | -15% | 9%
Cc1ccnc(NC(=S)N2CCN(c3cccc(C(F)(F)F)n3)CC2)c1 | x | x | u | Sfp PPTase inh=1.5µM*;Bsub HM489 growth=30µM*;Sfp PPTase gel=7.9µM*;Sfp inh SAR2=0.73µM*;HSD17B4 inh=-26%;ALDH1A1 inh=22µM*
COc1ccc(CCNC(=O)Cn2nc(-c3ccc(C)cc3)ccc2=O)cc1OC | x | x | -5%
CC(=O)Nc1sc2c(c1-c1ccc(C(F)(F)F)cc1)CCNC2 | x | x | -2%
Cc1ccnc(N(C)C(=S)N2CCN(c3cccc(C(F)(F)F)c3)CC2)c1 | x | x | -5% | Sfp PPTase inh=u;Bsub HM489 growth=u;Sfp PPTase gel=u;Sfp inh SAR2=u;HSD17B4 inh=-18%;ALDH1A1 inh=19µM*
O=C(Cc1ccc(Cl)c(Cl)c1)Nc1ccc([S+](=O)([O-])Nc2ccc([N+](=O)[O-])cc2)cc1 | x | x | -5%[57.5 µM]
COC(=O)C[C@H]1[C@]2(C)C3=C(C)[C@H](c4ccoc4)C[C@H]3O[C@@H]2[C@H](O)C2[C@](C)(C(=O)OC)C=CC(=O)[C@@]21C (stereo not given in full) | x | x | 11%[29.8 µM]
COc1ccc(C(Nc2ccccn2)c2ccc3ccc(C)nc3c2O)cc1C (stereo not given) | -31% | u | 11%
COC(=O)[C@H](O)[C@H]1C(C)(C)[C@H](OC(=O)C(C)C)[C@@]2(O)C(=O)[C@]1(C)C1CC[C@]3(C)C(CC(=O)O[C@H]3c3ccoc3)[C@]13O[C@@H]32 (stereo not given in full) | x | x | -10%[12.6 µM]
CCOC(=O)c1ccoc1-c1ccc2ncnc(NCc3csc(C)n3)c2c1 | x | x | -4% | DYRK1A inh=-11%
CC(C)(C)CNc1ncnc2ccc(-c3ccc4c(c3)OCO4)cc12 | x | x | x | DYRK1A inh=0.0091µM*
c1csc(CNc2ncnc3cc(-c4ccc5c(c4)OCO5)ccc23)c1 | x | x | -27%
Cc1ccnc(NC(=S)N2CCN(c3cc(C(F)(F)F)cc(C(F)(F)F)c3)CC2)c1 | x | x | u | Sfp PPTase inh=2.4µM*;Bsub HM489 growth=3.3µM*;Sfp PPTase gel=0.79µM*;Sfp inh gel=0.95µM*;Sfp inh SAR2=0.65µM*;hGST ctr=u;HSD17B4 inh=27µM*;ALDH1A1 inh=7.6µM*
CCOC(=O)c1ccc(-c2ccc3ncnc(NCc4ncc[nH]4)c3c2)o1 | x | x | -1% | DYRK1A inh=2.3µM*
Clc1nc(CN2CCOCC2)nc2sc3c(c12)CCCC3 | x | x | -3%
Cc1cccc(NC(=S)N2CCN(c3cccc(C(F)(F)F)c3)CC2)c1 | x | x | x | Sfp PPTase inh=4%;Bsub HM489 growth=15%;Sfp PPTase gel=1%;Sfp inh SAR2=-20%;HSD17B4 inh=u;ALDH1A1 inh=1.5µM*
COC(=O)c1ccnc(NC(=S)N2CCN(c3cccc(C(F)(F)F)c3)CC2)c1 | x | x | x | Sfp PPTase inh=26µM*;Bsub HM489 growth=17µM*;Sfp PPTase gel=40µM*;Sfp inh SAR2=11µM*;HSD17B4 inh=17µM*;ALDH1A1 inh=12µM*
O=C([C@H](Cc1ccc(O[S+](=O)([O-])c2cccc3cnccc23)cc1)N[S+](=O)([O-])c1cccc2cnccc12)N1CCN(Cc2ccccc2)CC1 | x | x | -18%[57.5 µM]
CCCCc1ccc(-c2ccc(=O)n(CC(=O)NCCc3ccccc3)n2)cc1 | x | x | 5%
O=C(c1ccc(F)cc1F)N1CCC(c2noc(-c3ccc(S(=O)(=O)N4CCCC4)cc3)n2)CC1 | -2% | -7% | 5%
Fc1cnc(-c2ccccc2C(F)F)nc1NCc1ccc(-n2ccnn2)cc1 | x | x | -9%
COc1ccc2cc(C(C)C(=O)Oc3ccc(C(N)=S)cc3)ccc2c1 (stereo not given) | x | x | 2%[57.5 µM]
O=c1cc(OCc2ccc(F)cc2)ccn1-c1ccc(OCCN2CCCC2)cc1 | x | x | 5%[57.5 µM]
CCCC(C(=O)O)c1c(C)nc2ccc(Cl)cc2c1-c1ccccc1 (stereo not given) | x | x | -1%[57.5 µM]
SMILES | HTT-AS promoter | HTT promoter inh | NTMT1 inhibitor | others
COc1ccc(OC)c(NS(=O)(=O)c2ccc3c(c2)CCCN3C(=O)C2CCC2)c1 | -14% | u | 2%
O=C(O)CCc1cc2ccoc2cc1O[C@@H]1O[C@H](CO[C@@H]2OC[C@](O)(CO)[C@H]2O)[C@@H](O)[C@H](O)[C@H]1O | x | x | 5%[29.8 µM]
O=C(c1ccc(Cl)cc1)N1CCN(c2ccnc3cc(Cl)ccc23)CC1 | x | x | 8%[57.5 µM]
C[C@@H]1O[C@@H](OC[C@H]2O[C@@H](OCC3CCC4CC3C4(C)C)[C@H](O)[C@@H](O)[C@@H]2O)[C@H](O)[C@H](O)[C@H]1O (stereo not given in full) | x | x | -8%[29.8 µM]
COc1cccc(NC(=S)N2CCN(c3cc(Cl)cc(Cl)c3)CC2)n1 | x | x | u | Sfp PPTase inh=u;Bsub HM489 growth=-2%;Sfp PPTase gel=u;Sfp inh gel=1%;Sfp inh SAR2=u;hGST ctr=1.9µM*;HSD17B4 inh=10%;ALDH1A1 inh=8.6µM*
CC(=O)OC/C=C(\C)C(CC1C(C)=C(OC(C)=O)C(=O)C2C(C)(C)C(O)CCC12C)OC(C)=O (stereo not given) | x | x | -7%[29.8 µM]
COc1ccc(Cl)cc1-c1cc(=O)[nH]c(=S)n1CC(N)=O | x | x | 15%
CCN(CCc1cn(C)cn1)c1ncnc2ccc(-c3ccc4c(c3)OCO4)cc12 | x | x | u | DYRK1A inh=2.3µM*
Cc1ccc(C(=O)[C@H]2CC[C@@H](C(=O)Nc3ccc(S(=O)(=O)Nc4nccs4)cc3)C2)cc1C | x | x | 3%
